A number with no mark means an inactive call. Activity calls are given as the source filed them.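 Rule for the calls, unless noted: active = mean inhibition above 46.68%, the untreated control wells mean plus 3 SD; inactive = the rest.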
What was measured:
[1] = biological target: Nuclear receptor coactivator 1 (Homo sapiens) (UniProt Q15788); assay: NCOA1 GAL4-fusion reporter inhibition – cell-based, luminescence, quadruplicate, confirmation (AID 588820); conditions: HEK293 GAL4-SRC1 luciferase reporter, at 3.6 µM, stronger effect = higher value;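 note: 0% = DMSO wells and 100% = gossypol 36 µM treated wells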
[2] = repression of VP16-driven luciferase reporter – cell-based, luminescence, high throughput, counter-screen for SRC1 inhibitor project (AID 588824; in the data active = inhibition above about 25%); conditions: cell-based VP16 transactivation luciferase luminescence; at 3.6 µM; stronger effect = higher value

Sequence of Nuclear receptor coactivator 1 (Homo sapiens) (Q15788 whole entry, looked up, the tested form may be a part): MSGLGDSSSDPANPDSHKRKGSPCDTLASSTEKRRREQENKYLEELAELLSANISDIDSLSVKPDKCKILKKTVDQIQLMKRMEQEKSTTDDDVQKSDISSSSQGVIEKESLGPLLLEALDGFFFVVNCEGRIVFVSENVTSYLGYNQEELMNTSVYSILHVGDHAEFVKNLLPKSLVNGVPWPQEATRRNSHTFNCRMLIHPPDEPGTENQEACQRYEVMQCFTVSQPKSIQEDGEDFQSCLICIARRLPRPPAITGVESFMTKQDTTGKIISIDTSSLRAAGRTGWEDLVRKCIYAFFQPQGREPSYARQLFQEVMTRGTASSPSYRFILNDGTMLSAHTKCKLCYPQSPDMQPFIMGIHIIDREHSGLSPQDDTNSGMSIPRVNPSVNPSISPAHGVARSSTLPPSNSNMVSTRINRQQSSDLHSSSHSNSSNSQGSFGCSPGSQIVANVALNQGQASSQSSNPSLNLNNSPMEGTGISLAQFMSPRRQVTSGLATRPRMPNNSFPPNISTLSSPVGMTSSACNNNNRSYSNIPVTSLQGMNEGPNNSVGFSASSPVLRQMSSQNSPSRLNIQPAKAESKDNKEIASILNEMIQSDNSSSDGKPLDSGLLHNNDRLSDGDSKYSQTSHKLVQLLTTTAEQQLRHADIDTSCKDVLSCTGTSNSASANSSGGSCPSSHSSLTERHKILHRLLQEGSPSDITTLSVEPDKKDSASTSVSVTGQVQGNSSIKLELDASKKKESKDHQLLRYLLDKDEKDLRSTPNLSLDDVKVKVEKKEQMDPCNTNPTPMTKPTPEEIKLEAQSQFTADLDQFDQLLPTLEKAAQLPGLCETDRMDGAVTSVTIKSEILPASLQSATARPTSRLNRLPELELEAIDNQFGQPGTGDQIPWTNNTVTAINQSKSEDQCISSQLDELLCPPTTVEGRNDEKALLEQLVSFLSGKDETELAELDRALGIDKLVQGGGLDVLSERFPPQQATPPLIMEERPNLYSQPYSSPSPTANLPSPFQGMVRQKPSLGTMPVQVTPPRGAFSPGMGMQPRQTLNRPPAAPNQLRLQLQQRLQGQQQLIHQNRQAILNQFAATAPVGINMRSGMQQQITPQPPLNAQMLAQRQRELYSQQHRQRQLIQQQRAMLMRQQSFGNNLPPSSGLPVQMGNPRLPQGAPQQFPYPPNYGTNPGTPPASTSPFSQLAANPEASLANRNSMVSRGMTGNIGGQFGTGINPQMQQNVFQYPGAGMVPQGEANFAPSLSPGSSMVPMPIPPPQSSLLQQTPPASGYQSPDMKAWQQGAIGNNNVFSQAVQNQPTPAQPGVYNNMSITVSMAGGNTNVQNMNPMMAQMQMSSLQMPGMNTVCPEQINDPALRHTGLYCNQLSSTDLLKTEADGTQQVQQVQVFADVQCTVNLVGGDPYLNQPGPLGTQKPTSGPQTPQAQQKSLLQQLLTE

Row | Structure (SMILES) | inhibition [1] | inhibition [2]
1 | C[C@H]1Cn2cnc(C(=O)Nc3cccc(Cl)c3)c2C(=O)N1 | 61.2% (active) | 34% (active)
2 | CCOc1cc(/C=N/Nc2nc3ccccc3[nH]2)cc(Br)c1OCC(=O)N(C)C | -9.77% | -3.09%
3 | COc1cccc(NC2=NC3(CCCCC3)N=C(N)N2)c1 | -9.2% | 9.05%
4 | O=C(NCC[C@@H]1C[C@@H]2C=C[C@H]1C2)c1cc(COc2ccc(F)cc2F)on1 | -4.95% | 1.83%
5 | COc1ccc(CNc2nc(C)cc(C)c2C#N)cc1 | -9.61% | -3.68%
6 | CCN(C(=O)CN1C(=O)S/C(=C\c2cccc(Cl)c2)C1=O)C1CCS(=O)(=O)C1 (stereo unspecified) | 4.59% | 4.57%
7 | CC1CCc2c(sc3ncnc(N4CCOCC4)c23)C1 (stereo unspecified) | 40% | 26.6% (active)
8 | Cc1c(C(=O)N/N=C/C(C)C)[nH]c2ccc([N+](=O)[O-])cc12 | 17.2% | 14.8%
9 | COc1ccc(-c2cc(N3C(=O)Nc4ccccc4N3O)n[nH]2)c(OC)c1 | 25.8% | 20.1%
10 | COc1ccc(OC)c(/C=N/NC(=O)c2cc3c(OC)cccc3[nH]2)c1 | -19.2% | -10%
11 | Cc1nn(-c2ccccc2)c(C)c1NC(=O)COC(=O)C1CC(=O)N(CCc2ccccc2)C1 (stereo unspecified) | -14.4% | 2.89%
12 | O=C(CCn1cnc(-c2ccccc2)c1-c1ccccc1)N/N=C/c1ccccc1O | 18.6% | 11.4%
13 | c1cncc(CNC2CCCc3ccccc32)c1 (stereo unspecified) | 0.67% | -8.78%
14 | COc1ccccc1CCNC(=O)CCn1c(=O)c2cccn2c2ccc(F)cc21 | -9.66% | -15.2%
15 | COc1ccccc1C(NC(C)=O)c1cc(Cl)c2cccnc2c1O (stereo unspecified) | 31.7% | 26.6% (active)
16 | COc1ccc(Oc2nc3c(c(=O)n(C)c(=O)n3C)n2C)cc1 | 24.8% | 16.6%
17 | COc1ccc(C(=O)c2c(C)c3ccccc3n2CC(O)CNC(C)C)cc1 (stereo unspecified) | -15.4% | -0.38%
18 | CSC1=NCCCN1C(=O)c1c(-c2ccccc2Cl)noc1C | 0.66% | -14.8%
19 | O=C(Nc1ccccc1)c1ccc(S(=O)(=O)NCc2cccnc2)cc1 | -8.68% | 0.28%
20 | CN(Cc1ccc(F)cc1)C(=O)c1cccc(S(=O)(=O)N2CCN(c3ccccc3)CC2)c1 | -0.46% | 15%
21 | COc1cccc(/C=N/NC(=O)CNC(=O)C2COc3ccccc3O2)c1O (stereo unspecified) | 21.7% | 8.91%
22 | CCN(CC)c1ccc(/C=N/Nc2nc3ccccc3[nH]2)c(O)c1 | -7.34% | 3.82%
23 | CCC1(c2ccccc2)NC(=O)N(CC(=O)Nc2ccccc2C(=O)NC2CCCC2)C1=O (stereo unspecified) | -5.15% | -0.59%
24 | COC(=O)c1cc(=O)n(Cc2ccco2)c(=Nc2ccc(F)c(Cl)c2)s1 | -12.1% | 18.7%

Row | Structure (SMILES) | inhibition [1] | inhibition [2]
25 | Cc1cc(C)c(S(=O)(=O)N2CCCC2=O)c(C)c1N(C)S(C)(=O)=O | 0.14% | -4.1%
26 | Cc1cc(C)nc(-n2ncc(C#N)c2N)n1 | -18.5% | 5.06%
27 | Cc1ccc(C(=O)NCCn2cc(SCC(=O)Nc3cc(C)on3)c3ccccc32)cc1 | 0.49% | -11.3%
28 | CCNc1nc2c(c(=O)n(C)c(=O)n2C)n1Cc1ccc(Cl)cc1 | -0.87% | 23.4%
29 | COC(=O)c1cccc(NC(=O)CN2C(=O)c3ccccc3C2=O)c1 | -23.7% | -3.69%
30 | Cc1cccc(-n2ncc3c2CCCC3NC(=O)CCN2CCCCO2)c1C (stereo unspecified) | -0.83% | -2.39%
31 | Cc1ccc(NNC(=O)C(=O)N2CCCCC2)cc1 | -16.9% | 11.6%
32 | CC(OC(=O)CSCC(=O)Nc1ccc(Cl)cc1)C(=O)N(C)Cc1ccccc1 (stereo unspecified) | -7.38% | 1.96%
33 | Cn1cc(S(=O)(=O)Nc2ccc(OC(F)(F)F)cc2)c(=O)n(C)c1=O | 6.39% | -5.51%
34 | COc1ccc2c(c1)c(C(=O)CN1CCN(Cc3ccccc3)CC1)c(C)n2C | -13.6% | -0.22%
35 | O=C(CCCn1c(=S)[nH]c2ccsc2c1=O)Nc1ccc2c(c1)OCCO2 | -1.89% | -10.8%
36 | CC(Oc1ccccc1)C(=O)N1CCC2(CC1)CC(=O)c1ccccc1O2 (stereo unspecified) | 5.89% | 3.37%
37 | O=C(NCc1ccco1)c1cccc(NC(=O)c2ccco2)c1 | 28.5% | 50% (active)
38 | COc1ccc2c(c1)c(C(C)=O)c(C)n2-c1ccccc1 | 13.5% | 19.1%
39 | CN(Cc1cccs1)C(=O)CN1CCN(S(=O)(=O)c2ccc3c(c2)OCCCO3)CC1 | -16.6% | -8.72%
40 | COC(=O)N(NC(=O)C(O)(CCC(C)C)CCC(C)C)c1ccccc1 | 16.2% | 11.5%
41 | CC(C)Cn1c(N)c(C(=O)COC(=O)CC23CC4CC(CC(C4)C2)C3)c(=O)n(C)c1=O | 6.72% | 34.8% (active)
42 | Cc1nc(N/N=C/c2ccc(O)cc2O)cc(N2CCOCC2)n1 | -26.5% | -14.6%
43 | O=c1c2ccccc2oc2ccc(C#CC3(O)CCCCC3)cc12 | -38.7% | -23.9%
44 | CC1Sc2ccc(C(=O)Nc3ccc(S(=O)(=O)N(C)C)cc3)cc2NC1=O (stereo unspecified) | 9.77% | 6.36%
45 | Nc1nc(N)c2c(ccc3nccc32)[nH]1 | -7.68% | 24.9%
46 | COc1ccc(-c2cn[nH]c2C)cc1 | -12% | 5.39%
47 | CCCCN(C(=O)/C=C/c1ccccc1)C1CCS(=O)(=O)C1 (stereo unspecified) | -6.12% | -4.11%
48 | CCCCCCCC[n+]1c(C)n(-c2ccccc2)c2ccc(NC(C)=O)cc21 | 15.6% | 19.2%

From PubChem BioAssay
